According to PubChem BioAssay AID868 (SRMLSC, 2007):
Screen size: about 190,000 compounds; about 3,500 (1.8%) were called active. What follows is part of a selection rich in actives, with near analogues and random picks from the rest. Values without a mark were called inactive.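 Rule for the calls: active = inhibition above a set limit, 3 SD over mean compound inhibition (cut at about 8.4% in these data); inactive = the rest.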

experiment: RAM signaling blockers in budding yeast – dse1pr::URA3 reporter, 5-FOA selection, primary screen (AID 868);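 note: 0% = DMSO-only wells with no growth and 100% = 10 µM 1-NA-PP1 full growth; inhibition rescues growth on 5-FOA so higher OD means more RAM inhibition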; conditions: S. cerevisiae dse1pr::URA3 reporter, 5-FOA growth OD615, 2 d; at 50 µM; hits give high values; analog-sensitive cbk1-as2 kinase mutant strain

SMILES	inhibition
NC1=NC2(CCCCC2)N(c2ccc(F)cc2F)C(N)=N1	0.5%
Cc1ccc(C(=O)N/C(=C\c2ccco2)C(=O)N2CCSCC2)cc1C	-0.85%
COc1ccc(-c2nnc(SCc3cccnc3)o2)cc1	0.36%
COc1cc(CN(C)Cc2nc3cc(C(F)(F)F)ccc3c(=O)[nH]2)ccc1OC(F)F	2.67%
CCC(=O)Nc1sc(C(=O)Nc2ccccc2)c(C)c1C(=O)OC	-0.53%
COc1ccc(OCCCn2cccc2/C=C2/C(=N)N3OC(C)=CC3=NC2=O)cc1	12.5% (active)
COc1ccc2oc(-c3cccc(NC(=O)CSc4ccc(Cl)cc4)c3)nc2c1	10.3% (active)
O=c1c2ccccc2c(-c2ccccc2)nn1Cc1ccccc1	6.51%
Cc1ccc(C(=O)/C=C/c2c(C)nn(-c3ccccc3)c2Cl)cc1	14.1% (active)
COc1ccc(C(=O)NNS(=O)(=O)c2ccc(C)cc2)cc1	1.12%
NS(=O)(=O)c1ccc(CCNC(=O)c2ccc([N+](=O)[O-])cc2[N+](=O)[O-])cc1	0%
CN1/C(=C\C(=O)c2cccnc2Cl)C(C)(C)c2ccccc21	0.13%
Cc1c(NC(=S)Nc2ccccc2)c(=O)n(-c2ccccc2)n1C	2.71%
COc1cc(N/C=C2\CC(=O)NC(C)=C2C#N)cc(OC)c1OC	2.13%
Cc1ccc(NC(=O)CN2CCCCC2)c2c1CC(C)(C)O2	0.63%
CCc1nc(Nc2ccc3nccnc3c2)c2oc3ccccc3c2n1	12.5% (active)
C=CCO/N=C(\C)c1c(O)c(C)c(-c2ccccc2)n(-c2ccccc2)c1=O	14.2% (active)
C/C(N)=C(/C#N)C(=O)COC(=O)c1cc(-c2cccc(Br)c2)nc2ccccc12	4.74%
CCn1c(Cc2ccccc2)nnc1SCC(=O)Nc1ccccc1	1.42%
Cc1cccn2c(CN(C)C3CCCc4ccccc43)c(C(=O)N3CCOCC3)nc12 (centres undefined)	1.88%
COc1ccccc1NC(=O)CSc1nc2sc(C)c(C)c2c(=O)n1Cc1ccco1	4.61%
COc1ccc(S(=O)(=O)NCc2ccc(C(=O)N(C)Cc3ccco3)cc2)cc1	0.12%
CN(C)c1ccnc(Nc2ccc(F)cc2)c1C#N	0.51%
Cc1cccc(CSc2nnc(C)c(=O)n2N)c1	0.13%

SMILES	inhibition
N#Cc1c(C(F)(F)F)cc(-c2ccccc2)nc1SCC(=O)N1CCOCC1	0.78%
Cc1cc(NC(=O)COC(=O)COc2ccc(Cl)cc2C)c([N+](=O)[O-])cc1C	10.1% (active)
O=C1OCC2=C1C(c1ccccc1)CC(=O)N2c1cccc(F)c1 (centres undefined)	0.77%
N#C/C(=C(/O)COC(=O)COc1ccc(Cl)cc1)c1nc2ccccc2[nH]1	3.15%
COc1ccc(S(=O)(=O)NC(C)C(=O)Nc2cccc([N+](=O)[O-])c2)cc1 (centres undefined)	0.38%
C(=N\N1CCN(c2ccccn2)CC1)/C1=C(N2CCOCC2)C(=C/c2ccccc2)/CC1	-0.25%
COc1ccc2nc(Nc3nc(-c4cc5ccccc5oc4=O)cs3)sc2c1	3.98%
Cc1ccccc1Nc1nc(N)nc(CSc2ccccc2)n1	-0.26%
COc1ccc([N+](=O)[O-])cc1NC(=O)c1ccc(N(Cc2ccccc2C)S(C)(=O)=O)cc1	4.39%
COc1ccc(CCN2C(=O)c3[nH]nc(-c4ccccc4O)c3C2c2ccc(C)cc2)cc1OC (centres undefined)	1.8%
CCOC(=O)c1c(NC(=S)NC(=O)c2ccco2)sc2c1CCCC2	4.55%
COc1cccc(C2CC(c3ccccc3)=NN2S(=O)(=O)c2ccccc2)c1OC (centres undefined)	2.56%
Cc1ccc(C(C)NC(=O)Cn2nc(C)c([N+](=O)[O-])c2C)cc1 (centres undefined)	0.13%
CCCN(CCC)C(=S)Nc1cc(C(=O)OC)ccc1C(=O)OC	-0.65%
O=C(CCC1CCCN(Cc2ccc(O)c(Cl)c2)C1)NCc1ccccc1F (centres undefined)	1.23%
CCCCNC(=O)CSc1nc2ccc(NC(=O)CSc3nnc(N)s3)cc2s1	2.71%
CCOc1c(Cl)cc(/C=N/O)cc1OC	2.16%
O=C(O)CCC(=O)N(Cc1ccco1)c1nc(-c2ccccc2)cs1	3.13%
O=C(c1cc2c(s1)CCC2)N1CCN(c2ccccc2)CC1	4.37%
CN(C)CCCNC(=S)NCc1ccc(Cl)cc1	0.25%
COCCCNC(=S)NNC(=O)C(O)(c1ccccc1)c1ccccc1	1.35%
O=C(COc1cccc2ccccc12)Nc1cc(S(=O)(=O)N2CCOCC2)ccc1N1CCOCC1	3.39%
COc1ccc(/C=C/C(=O)c2ccc(OC)cc2O)cc1	8.82% (active)
Cc1cc(C)n2nc(SCC(N)=O)nc2n1	-0.25%

SMILES	inhibition
c1ccc(CSc2nnc(-c3ccco3)c(-c3ccco3)n2)cc1	0.53%
O=C(Nc1ccn(Cc2ccccc2F)n1)c1ccc(COc2ccc(Cl)cc2Cl)o1	9.18% (active)
Cc1ccc(C(=O)c2c(NC(=O)c3ccccc3)sc(C)c2C)cc1	12.9% (active)
CC(=O)N(CCCN(C)C)c1nc2ccc(C)cc2s1	3.5%
CCCCC(C(=O)OCC(=O)c1ccc(OC)cc1)N1C(=O)c2ccccc2C1=O (centres undefined)	12.2% (active)
Cc1ccc(-n2c(O)c(C=Nc3ccc(S(=O)(=O)Nc4ncccn4)cc3)c3ccccc3c2=O)cc1C	7.54%
CC(C)Oc1ccc(Cc2n[nH]c(=S)n2Cc2ccccc2)cc1Cl	9.13% (active)
Cc1cccc(C(=O)Nc2ccc3c(c2)C(=O)N(CC(C)C)C3=O)c1	3.29%
CCn1c(=O)cc(O)c2ccccc21	-0.4%
COc1ccccc1Cc1nc(-c2ccc(C)cc2)no1	0%
Cc1cc(C)c(C(N)=O)c(Cl)n1	-0.5%
Cc1ccc(S(=O)(=O)N2CCOCC2)cc1C(=O)OC1CCCCC1=O (centres undefined)	0.38%
N#Cc1ccc(C(=O)Nc2nc(-c3cccs3)c(C(=O)C(F)(F)F)s2)cc1	3.01%
CCCCN1C(=O)c2ccc(C(=O)Nc3ccc(S(=O)(=O)N(C)C)cc3)cc2C1=O	3.73%
Cc1nc2c(C(=O)NCc3cccs3)cnn2c(C)c1Cc1ccc(F)cc1	1.27%
CCOC(=O)c1c(NC(=O)CNC2CCCc3ccccc32)sc(C(N)=O)c1C (centres undefined)	3.87%
Cc1cccc(C(=O)c2cccc(C)c2)c1	1.11%
CCSc1nc(-c2ccc(OC)cc2)cc(-c2ccc(OC)cc2)c1C#N	6.16%
COCCN(CC(=O)Nc1ccccc1C)S(=O)(=O)c1ccc(S(=O)(=O)N2CCCC2)cc1	9.62% (active)
S=C(NCc1ccc(Cl)cc1)NC12CC3CC(CC(C3)C1)C2	5.19%
Cn1c(=O)c2cc(S(=O)(=O)NCCC(=O)Nc3ccc(F)cc3F)ccc2n(C)c1=O	2.64%
CCNC(=O)CSc1nc(-c2ccccc2)cs1	0.79%
COc1cccc(NC(=S)N(CCc2c(C)[nH]c3ccccc23)Cc2ccco2)c1	7.14%
CCC[C@@H]1C[C@@]1(CCC)[C@@H](NC(=O)c1ccccc1)c1ccc(C(=O)OC)cc1	9.65% (active)

SMILES	inhibition
O=c1c([N+](=O)[O-])cccn1Cc1ccc(F)cc1Cl	-0.54%
COC(=O)c1ccc(CN2CCC(CO)(Cc3ccc(OC)cc3)CC2)cc1	1.4%
CCC(C)(C)n1nnnc1C(c1cccs1)N1CCN(Cc2ccccc2)CC1 (centres undefined)	0.11%
O=[N+]([O-])c1ccc2oc(-c3cccc(O)c3)nc2c1	13.2% (active)
CC(C)(C)NC(=O)COC(=O)c1cc(Br)ccc1Cl	-0.13%
Cc1cccc(C(=O)N2CCC(c3nc4ccccc4s3)CC2)c1	0.14%
O=C(COC(=O)CC1CC2CCC1C2)NC(=O)NC1CCCC1 (centres undefined)	0.76%
O=C(CSc1cccc[n+]1[O-])c1ccc(-c2ccccc2)cc1	0.55%
O=C1c2ccccc2C(=O)N1CCCc1nc(-c2ccccc2)no1	3.93%
COc1ccc(-c2cc(C(F)(F)F)nc(SCCC(=O)NCc3ccco3)n2)cc1	8.41% (active)
Cc1cccc(N2C(=O)C3C(c4ccccc4)OC4(C(=O)c5ccccc5C4=O)C3C2=O)c1 (centres undefined)	10.5% (active)
COC(=O)c1cc2occc2n1Cc1nc(-c2ccccc2C)oc1C	10.4% (active)
COc1ccc2c(c1)c(=O)c(C(=O)c1ccc(Cl)cc1)cn2CC(=O)Nc1ccc(F)cc1	3.22%
CCc1nnc(NC(=O)c2sc3nc(C)cc(COC)c3c2N)s1	1.25%
Cc1nn(-c2ccccc2)c(Cl)c1/C=C/C(=O)c1ccc(O)cc1	8.5% (active)
O=C(CCC(=O)c1cccs1)NCc1ccccc1	1.52%
COc1cccc(NC(=O)CN(C)C(C)C(=O)Nc2ccc(C#N)cc2)c1 (centres undefined)	1.87%
O=C(NC(=S)Nc1ccc(S(=O)(=O)Nc2ncccn2)cc1)c1cccc(Br)c1	6.97%
COc1cccc(NC(=O)CC2C(=O)NCCN2C(=S)Nc2ccc(F)cc2)c1 (centres undefined)	4.21%
O=C1CCC(CCC(=O)N2CCCC(C(=O)c3ccc(Cl)cc3)C2)=NN1 (centres undefined)	2.49%
COc1cccc(/C=N/NC(=O)CNC(=O)c2ccc(S(=O)(=O)N3CCOCC3)cc2)c1OC	1.56%
COc1cccc(NC(=O)c2ccc3c(SCC(=O)O)c4c(nc3c2)CCCC4)c1	6.04%
